Our source for the activity (normalised, proliferation) values is PubChem BioAssay AID743366 (National Center for Advancing Translational Sciences (NCATS), 2014).

The nature of this assay: qHTS profiling of inhibitors of Plasmodium falciparum (HB3) proliferation (acoustic dispense). As to conditions: P. falciparum HB3 in erythrocytes, SYBR Green, 72 h; at 49.8 µM (top of the series) unless noted.

Take `COc1cc([C@@H]2c3cc4c(cc3[C@@H](O[C@@H]3O[C@@H]5CO[C@@H](c6cccs6)O[C@@H]5[C@H](O)[C@@H]3O)[C@H]3COC(=O)[C@H]23)OCO4)cc(OC)c1O`: the activity (normalised, proliferation) is -0.0351%. The value for `CCNC(=O)c1noc(-c2cc(C(C)C)c(O)cc2O)c1-c1ccc(CN2CCOCC2)cc1` was 117%; that for `CN[C@@H](C)C(=O)N[C@H]1CCCC[C@H]2CC[C@@H](C(=O)N[C@@H](c3ccccc3)c3cn(CCCCc4ccc(CCCCn5cc([C@@H](NC(=O)[C@@H]6CC[C@@H]7CCCC[C@H](NC(=O)[C@H](C)NC)C(=O)N76)c6ccccc6)nn5)cc4)nn3)N2C1=O` was 0.411%. The value for `O=C1c2c(O)ccc(O)c2C(=O)c2c(NCCNCCO)ccc(NCCNCCO)c21` was -5.84%; that for `COc1ccc2cc3[n+](cc2c1OC)CCc1cc2c(cc1-3)OCO2` was -1.06%. The value for `CC(C)C[C@H](NC(=O)[C@H](CCc1ccccc1)NC(=O)CN1CCOCC1)C(=O)N[C@@H](Cc1ccccc1)C(=O)N[C@@H](CC(C)C)C(=O)[C@@]1(C)CO1` was 0.732%; that for `COc1ccc(-c2cc3c(C)nc(N)nc3n(C3CCC(OCCO)CC3)c2=O)cn1` (stereo not given) was -1.37%; that for `CN(C)c1ccc2nc3ccc(=[N+](C)C)cc-3sc2c1` was 19.1%. `CN(Cc1cnc2nc(N)nc(N)c2n1)c1ccc(C(=O)N[C@@H](CCC(=O)O)C(=O)O)cc1`: the activity (normalised, proliferation) stood at 0.621%.

Regarding `CC[C@]1(O)C[C@H]2CN(CCC3=c4ccccc4=N[C]3[C@@](C(=O)OC)(c3cc4c(cc3OC)N(C)[C@H]3[C@@](O)(C(N)=O)[C@H](O)[C@]5(CC)C=CCN6CC[C@]43[C@@H]65)C2)C1`, the activity (normalised, proliferation) came to 2.35%.
